# Data reported in PubChem BioAssay.
# Calls of active or inactive are those of the source.
# How the values were obtained:
# [1] = binders of probe aFSTL3 on microarray, primary screen, stem cell growth factor project, biochemical, small-molecule microarray, fluorescence 635/667 (AID 1064); details: higher = more signal;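 note: measures binding of the biotinylated anti-FSTL3 antibody to printed compounds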
# [2] = binders from COS7 lysate, DM2A8 probe, primary screen, torsin A project, cell lysate, small-molecule microarray, fluorescence 635/667 (AID 1065); details: higher = more signal, COS7 lysate expressing mutant human TOR1A
# [3] = binders of probe aFGF2 on microarray, primary screen, stem cell growth factor project, biochemical, small-molecule microarray, fluorescence 635/667 (AID 1067); details: higher = more signal;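 note: measures binding of biotinylated aFGF2 protein to printed compounds on slides; z-score merges feature fluorescence and signal-to-noise across triplicate slides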
# [4] = binders of probe aFGF10 on microarray, primary screen, stem cell growth factor project, biochemical, small-molecule microarray, fluorescence 635/667 (AID 1071); details: higher = more signal;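 note: score merges 667 nm spot intensity and signal to noise from triplicate slides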
# [5] = target: Neurogenic locus notch homolog protein 2 (Homo sapiens) (UniProt Q04721); assay: Notch2 binders on small-molecule microarrays, primary screen, biochemical, small-molecule microarray, 635 nm fluorescence, stem cell growth factors (AID 1073); details: Notch2 binding, higher = more signal
# [6] = target: Pro-neuregulin-1, membrane-bound isoform (Homo sapiens) (UniProt Q02297); assay: NRG1 binders on small-molecule microarrays, primary screen, psychiatric disease protein project, biochemical, small-molecule microarray, fluorescence 635/667 (AID 1075); details: NRG1 binding, 635 nm fluorescence, higher = more signal;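 note: score combines 667 nm spot fluorescence with signal to noise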
# [7] = system: Neuregulin-1 EGF-like domain; assay: binders of neuregulin-1 EGF-like domain, primary screen, biochemical, small-molecule microarray, 635 nm fluorescence (AID 1081); details: small-molecule microarray binding, higher = more signal;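 note: binding of the protein to compounds printed on small-molecule microarray slides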
# [8] = FRG1 promoter luciferase signal modulators, primary screen, FRG1 inhibition for FSHD, cell-based, C2C12 myotubes, firefly/Renilla luciferase, luminescence (AID 1084); details: higher = more signal, called active from +8 up or from −8 down
# [9] = binders of probe aFST on microarray, primary screen, stem cell growth factor project, biochemical, small-molecule microarray, fluorescence 635/667 (AID 1086); details: higher = more signal;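 note: score merges 667 nm fluorescence with signal-to-noise of each printed compound spot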
# [10] = binders of probe aHhip on microarray, primary screen, stem cell growth factor project, biochemical, small-molecule microarray, fluorescence 635/667 (AID 1087); details: higher = more signal;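 note: score merges spot fluorescence at 667nm with spot signal to noise ratio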
# [11] = system: PRMT1 (protein arginine N-methyltransferase 1); assay: PRMT1 binders on small-molecule microarrays, primary screen, biochemical, small-molecule microarray, 635 nm fluorescence (AID 1088); details: small-molecule microarray binding, higher = more signal;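 note: binding of Prmt1 protein to compounds spotted on small-molecule microarray slides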
# [12] = yeast growth modulation, basal conditions, primary screen, YJM789 clinical isolate, OD600, 24 h (AID 1089);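 note: growth of clinical yeast isolate S. cerevisiae YJM 789 seeded 1000 cells per well; test concentration not given here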; details: S. cerevisiae YJM789 growth, higher = more signal, called active from +8 up or from −8 down
# [13] = fission yeast growth modulation, primary screen, strain 972, OD600, 24 h, no modulator (AID 1090);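 note: basal condition with compound alone and no growth modifier present; test concentration not given here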; details: S. pombe 972 growth, higher = more signal, called active from +8 up or from −8 down
# [14] = S. cerevisiae growth modulation with rapamycin, primary screen, strain BY4716, OD600, 96 h (AID 1091); details: higher = more signal, called active from +8 up or from −8 down; note: test concentration not given here
# [15] = target: Torsin-1A-interacting protein 2 (Homo sapiens) (UniProt Q8NFQ8); assay: LULL1 binders on small-molecule microarray, primary screen, cell lysate, human LULL1 lysate, 635/667 nm fluorescence (AID 1092); details: hLULL1 lysate binding, 635 nm fluorescence, higher = more signal;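 note: probe is lysate of COS7 cells overexpressing human LULL1; score merges per-feature 667 nm fluorescence with signal-to-noise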
# [16] = E. coli growth modulation, two-sided OD650, primary screen, E. coli filamentation project, strain DRC41, 24 h (AID 1093); details: OD650, 24 h, higher = more signal, called active from +8 up or from −8 down;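 note: MC1000 strain lacking acrAB efflux and sulA so SOS filamentation is blocked; test concentration not given here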
# [17] = small-molecule microarray binders of probe aLefty2, primary screen, biochemical, biotinylated probe, 635/667 nm fluorescence (AID 1094); details: higher = more signal;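 note: score merges spot fluorescence near 667 nm with spot signal-to-noise ratio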
# [18] = system: Noggin (protein binding on small-molecule microarray); assay: Noggin binders on small-molecule microarray, primary screen, biochemical, 635/667 nm fluorescence (AID 1095); details: 635 nm fluorescence, higher = more signal;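 note: score merges 667 nm feature fluorescence with signal to noise over triplicate slides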
# [19] = target: Neurogenic locus notch homolog protein 3 (Homo sapiens) (UniProt Q9UM47); assay: NOTCH3 binders on small-molecule microarray, primary screen, biochemical, 635/667 nm fluorescence (AID 1096); details: NOTCH3 binding, 635 nm fluorescence, higher = more signal
# [20] = small-molecule microarray binders of probe aEGFR, primary screen, biochemical, biotinylated probe, 635/667 nm fluorescence (AID 1097); details: higher = more signal;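 note: probe is a biotinylated anti-EGFR antibody binding compounds printed on slides; score combines fluorescence near 667 nm and signal to noise of each spot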
# Sequence of Pro-neuregulin-1, membrane-bound isoform (Homo sapiens) (Q02297 whole entry, looked up, the tested form may be a part, canonical isoform): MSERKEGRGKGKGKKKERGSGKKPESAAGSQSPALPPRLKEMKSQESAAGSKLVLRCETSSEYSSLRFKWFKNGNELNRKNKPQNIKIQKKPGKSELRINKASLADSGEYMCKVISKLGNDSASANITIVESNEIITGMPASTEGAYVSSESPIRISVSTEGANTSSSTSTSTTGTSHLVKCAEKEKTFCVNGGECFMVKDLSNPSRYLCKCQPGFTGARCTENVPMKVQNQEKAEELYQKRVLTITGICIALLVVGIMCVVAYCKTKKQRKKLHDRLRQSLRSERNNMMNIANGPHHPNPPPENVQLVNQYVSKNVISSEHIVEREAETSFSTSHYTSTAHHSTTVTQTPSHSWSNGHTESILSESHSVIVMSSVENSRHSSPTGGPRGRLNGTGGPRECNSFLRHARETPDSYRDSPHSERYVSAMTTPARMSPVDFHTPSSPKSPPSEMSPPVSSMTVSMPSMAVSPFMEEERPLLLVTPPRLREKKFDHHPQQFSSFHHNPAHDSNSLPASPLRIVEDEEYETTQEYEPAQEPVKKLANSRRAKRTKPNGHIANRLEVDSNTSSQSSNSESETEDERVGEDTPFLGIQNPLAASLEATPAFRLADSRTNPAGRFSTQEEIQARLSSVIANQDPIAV
# Sequence of Neurogenic locus notch homolog protein 3 (Homo sapiens) (Q9UM47 whole entry, looked up): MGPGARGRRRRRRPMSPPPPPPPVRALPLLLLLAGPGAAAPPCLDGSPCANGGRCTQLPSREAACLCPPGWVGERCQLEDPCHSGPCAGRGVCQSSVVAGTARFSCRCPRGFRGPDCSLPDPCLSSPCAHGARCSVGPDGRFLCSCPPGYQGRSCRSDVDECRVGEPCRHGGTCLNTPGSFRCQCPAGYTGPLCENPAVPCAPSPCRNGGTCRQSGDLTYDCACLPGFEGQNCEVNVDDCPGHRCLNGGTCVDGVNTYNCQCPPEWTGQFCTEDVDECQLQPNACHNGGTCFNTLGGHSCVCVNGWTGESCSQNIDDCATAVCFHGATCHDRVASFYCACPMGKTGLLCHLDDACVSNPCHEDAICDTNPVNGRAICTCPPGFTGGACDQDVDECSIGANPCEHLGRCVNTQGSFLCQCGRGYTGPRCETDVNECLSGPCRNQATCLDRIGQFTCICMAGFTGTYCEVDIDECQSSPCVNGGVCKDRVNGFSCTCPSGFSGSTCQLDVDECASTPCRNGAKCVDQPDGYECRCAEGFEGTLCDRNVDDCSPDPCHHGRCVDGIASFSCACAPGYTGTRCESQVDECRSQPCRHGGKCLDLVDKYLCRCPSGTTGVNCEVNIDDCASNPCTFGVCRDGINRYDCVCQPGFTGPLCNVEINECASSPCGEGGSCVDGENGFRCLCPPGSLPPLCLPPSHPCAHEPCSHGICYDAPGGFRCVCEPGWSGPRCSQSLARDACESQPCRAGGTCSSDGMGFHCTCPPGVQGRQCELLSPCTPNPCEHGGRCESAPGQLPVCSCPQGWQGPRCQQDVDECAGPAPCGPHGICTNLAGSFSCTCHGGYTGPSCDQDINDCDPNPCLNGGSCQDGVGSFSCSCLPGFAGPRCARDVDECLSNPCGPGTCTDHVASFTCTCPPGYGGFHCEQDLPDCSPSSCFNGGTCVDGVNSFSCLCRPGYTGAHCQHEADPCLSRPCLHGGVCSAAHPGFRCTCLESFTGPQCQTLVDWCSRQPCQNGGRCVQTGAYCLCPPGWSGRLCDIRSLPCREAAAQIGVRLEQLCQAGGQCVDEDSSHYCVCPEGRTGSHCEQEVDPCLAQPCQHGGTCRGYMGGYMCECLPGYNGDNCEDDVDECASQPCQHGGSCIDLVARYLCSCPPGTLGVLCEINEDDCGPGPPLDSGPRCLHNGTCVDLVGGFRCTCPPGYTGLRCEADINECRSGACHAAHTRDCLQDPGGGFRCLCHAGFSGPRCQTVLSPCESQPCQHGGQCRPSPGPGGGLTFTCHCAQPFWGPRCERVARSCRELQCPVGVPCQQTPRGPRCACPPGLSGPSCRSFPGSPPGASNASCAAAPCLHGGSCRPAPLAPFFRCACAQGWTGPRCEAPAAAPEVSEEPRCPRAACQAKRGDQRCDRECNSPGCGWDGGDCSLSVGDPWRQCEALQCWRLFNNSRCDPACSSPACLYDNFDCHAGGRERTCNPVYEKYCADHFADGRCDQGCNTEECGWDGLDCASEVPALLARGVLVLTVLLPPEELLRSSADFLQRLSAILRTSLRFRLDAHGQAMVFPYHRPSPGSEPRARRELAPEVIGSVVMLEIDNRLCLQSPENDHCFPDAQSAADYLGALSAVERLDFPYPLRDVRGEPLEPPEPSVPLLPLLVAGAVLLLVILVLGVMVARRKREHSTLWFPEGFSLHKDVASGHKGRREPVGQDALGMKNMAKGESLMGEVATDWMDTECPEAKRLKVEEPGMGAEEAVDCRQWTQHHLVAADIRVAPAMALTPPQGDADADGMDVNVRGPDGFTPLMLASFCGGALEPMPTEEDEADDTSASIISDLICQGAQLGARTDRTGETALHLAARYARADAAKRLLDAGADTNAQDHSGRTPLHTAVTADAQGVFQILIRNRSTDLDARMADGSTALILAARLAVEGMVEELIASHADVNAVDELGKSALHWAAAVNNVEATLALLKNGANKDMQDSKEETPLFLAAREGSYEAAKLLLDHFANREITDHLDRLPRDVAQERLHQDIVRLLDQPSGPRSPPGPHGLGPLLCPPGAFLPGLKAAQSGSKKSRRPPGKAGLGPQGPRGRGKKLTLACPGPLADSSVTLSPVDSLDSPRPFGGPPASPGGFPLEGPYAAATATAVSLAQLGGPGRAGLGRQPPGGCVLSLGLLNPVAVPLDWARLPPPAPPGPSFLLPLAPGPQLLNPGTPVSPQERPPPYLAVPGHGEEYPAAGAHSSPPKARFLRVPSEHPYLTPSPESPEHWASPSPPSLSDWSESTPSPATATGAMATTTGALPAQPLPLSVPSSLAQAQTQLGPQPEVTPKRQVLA
# Sequence of Torsin-1A-interacting protein 2 (Homo sapiens) (Q8NFQ8 whole entry, looked up): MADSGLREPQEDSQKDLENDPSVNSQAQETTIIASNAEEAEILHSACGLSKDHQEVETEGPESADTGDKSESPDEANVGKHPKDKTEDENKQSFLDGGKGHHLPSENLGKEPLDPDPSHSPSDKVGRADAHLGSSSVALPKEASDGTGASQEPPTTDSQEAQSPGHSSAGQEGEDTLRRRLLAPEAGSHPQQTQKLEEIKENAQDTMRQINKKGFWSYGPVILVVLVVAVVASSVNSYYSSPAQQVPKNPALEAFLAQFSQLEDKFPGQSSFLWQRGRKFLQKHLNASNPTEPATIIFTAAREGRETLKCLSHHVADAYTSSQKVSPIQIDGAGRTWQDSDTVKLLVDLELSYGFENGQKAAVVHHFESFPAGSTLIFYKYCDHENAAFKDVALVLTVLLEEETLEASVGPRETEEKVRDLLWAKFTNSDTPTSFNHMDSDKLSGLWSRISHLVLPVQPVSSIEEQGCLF
SMILES,composite z-score [1],composite z-score [2],composite z-score [3],composite z-score [4],composite z-score [5],composite z-score [6],composite z-score [7],z-score [8],composite z-score [9],composite z-score [10],composite z-score [11],z-score [12],z-score [13],z-score [14],composite z-score [15],z-score [16],composite z-score [17],composite z-score [18],composite z-score [19],composite z-score [20]
O=C1O[C@H](c2ccccc2)[C@H](c2ccccc2)N2[C@H]1[C@@H](C(=O)N1CCN(c3ncccn3)CC1)[C@]1(C(=O)Nc3ccccc31)[C@H]2c1ccc(OCCO)cc1,-0.371,0.0417,-0.106,0.309,1.18,0.0248,1.31,1.03 (inactive),0.348,0.34,1.56,2.72 (inactive),0.573 (inactive),4.75 (inactive),2.35,2.9 (inactive),-0.037,1.88,1.1,-0.0763
CC(C)=CCCC(C)=CC(O)C1C=CC2C(=O)N(c3ccccc3)C(=O)C2N1Nc1ccccc1 (stereo not given),0.475,0.135,0.155,1.16,1.64,1.17,1.06,-2.84 (inactive),1.6,0.0497,0.967,0.316 (inactive),0.171 (inactive),1.02 (inactive),2.89,-1.99 (inactive),0.201,-0.196,1.04,0.438
CC(C)N1C(=O)C[C@@](C(=O)NCc2ccccc2)(c2ccc([N+](=O)[O-])cc2)[C@H]1c1ccc(CO)cc1,0.539,1.22,-0.138,-0.136,0.0796,-0.524,1.25,0.167 (inactive),-0.699,-0.201,1.01,0.296 (inactive),-0.203 (inactive),-0.881 (inactive),3.48,0.796 (inactive),0.16,-0.112,0.199,-0.167
[N-]=[N+]=NCc1ccccc1C[C@]1(C(=O)NCC(O)CO)N=C(c2ccc(OCCCO)cc2)O[C@H]1c1ccccc1N=[N+]=[N-] (stereo not given in full),1.55,0.459,-0.01,0.77,0.814,1.17,0.731,-0.5 (inactive),0.575,-0.194,-0.384,0.727 (inactive),0.325 (inactive),2.77 (inactive),2.61,1.02 (inactive),0.679,-0.761,-0.25,0.428
C=CCNC(=O)[C@@H]1[C@H]2C(=O)O[C@H](c3ccccc3)[C@H](c3ccccc3)N2[C@H](c2ccccc2OCCO)[C@@]12C(=O)Nc1ccc(C#CC3=CCCCC3)cc12,-0.098,0.571,0.0368,0.865,1.25,0.948,1.12,0.0472 (inactive),0.639,0.134,1.55,1.05 (inactive),-3.5 (inactive),2.87 (inactive),2.75,1.47 (inactive),0.058,0.983,1.11,-0.0185
COCCOC(=O)N1C(=O)[C@@]2(c3cc(C#CCNC(N)=O)ccc31)[C@H](C(=O)N1CCc3cc(OC)c(OC)cc3C1)[C@H]1C(=O)O[C@H](c3ccccc3)[C@H](c3ccccc3)N1[C@@H]2c1ccc(OCCO)cc1,-0.222,0.388,-0.0293,0.392,0.578,0.0155,0.172,0.363 (inactive),0.536,0.12,1.08,0.854 (inactive),0.575 (inactive),4.41 (inactive),0.277,0.692 (inactive),-0.0163,1.3,1.13,-0.0734
COCC(=C=CC[C@H](O)c1ccc(OCCO)cc1)C[C@H](O)c1cc(Cl)cc(Cl)c1O,-0.327,0.95,-0.0125,0.754,0.623,0.458,1.16,-3.67 (inactive),0.582,0.0505,1.55,-24.9 (active),-20.5 (active),-3.87 (inactive),-1.22,0.813 (inactive),-0.166,1.86,1.12,-0.0334
Cc1ccc(S[C@]2(C(=O)NC3CC3)CC(=O)N(Cc3ccccc3)[C@@H]2c2ccc(CO)cc2)cc1,0.462,-1.21,-0.118,-0.0824,-0.764,-0.419,0.0059,-1.17 (inactive),0.135,-0.247,0.0655,-0.592 (inactive),-0.852 (inactive),-0.168 (inactive),2.08,-0.445 (inactive),0.0704,-0.347,-0.462,-0.0778
O=c1oc(-c2ccccc2)nc2cc(Br)ccc12,-0.0862,0.0961,-0.103,0.298,0.325,-0.0187,0.52,-0.409 (inactive),0.127,-0.287,0.35,0.844 (inactive),-1.43 (inactive),-0.0605 (inactive),0.711,0.258 (inactive),-0.0478,0.625,0.693,-0.111
COc1cc(CO)ccc1OC(C)=O,-0.651,0.336,-0.0279,0.28,0.382,0.34,0.707,-0.847 (inactive),0.195,0.122,0.657,-2.07 (inactive),-1.44 (inactive),-0.377 (inactive),0.0135,1.14 (inactive),-0.332,0.601,0.317,-0.112
